Common to all, as to experiment: DAPPL (digital affinity profiling via proximity ligation, sequencing); 10 mM Tris-HCl pH 7.5, 50 mM NaCl, 1 mM DTT, 4% glycerol, room temperature, 30 min; GST-TFs on glutathione beads, 16-mer random dsDNA library, 0.1% formaldehyde crosslink after washing; high values mean tight binding
One experiment deals with T1, FEV (Homo sapiens, UniProt Q99581 1-238).
T1 sequence: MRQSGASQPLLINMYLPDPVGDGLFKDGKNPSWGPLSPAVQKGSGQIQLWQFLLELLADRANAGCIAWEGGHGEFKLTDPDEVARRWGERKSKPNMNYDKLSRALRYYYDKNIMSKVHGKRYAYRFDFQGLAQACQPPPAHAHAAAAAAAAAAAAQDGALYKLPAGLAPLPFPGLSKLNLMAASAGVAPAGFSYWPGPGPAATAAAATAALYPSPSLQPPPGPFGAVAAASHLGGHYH
Particulars: protein: recombinant; tags: N-terminal GST; dsDNA, one strand shown. An outline of the steps: (§1)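 Human transcription factors fused to GST were expressed in yeast, captured on glutathione beads, given DNA barcodes and pooled with a GST-only negative control. Pools were incubated with 200 nmole of a 16-mer random double-stranded DNA library in Tris/NaCl/DTT/glycerol buffer at room temperature for 30 min. They were then washed, crosslinked with 0.1% formaldehyde, proximity-ligated (BsaI/T4 ligase, 1 h, 37 °C), PCR-amplified and sequenced on an Illumina NextSeq500. Binding signal is each 6-mer's read frequency for a factor divided by its frequency for the GST control.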

For a further experiment, the target named is ETV5 (Homo sapiens, UniProt P41161 1-510). Particulars: protein: recombinant; tags: N-terminal GST; dsDNA, one strand shown. An outline of the steps: as §1
For another experiment, the target named is HSF1 (Homo sapiens, UniProt Q00613 1-529). Particulars: protein: recombinant; tags: N-terminal GST; chain copies: 3; dsDNA, one strand shown. An outline of the steps:
as §1

For another experiment, the target named is T2, SPIC (Homo sapiens, UniProt Q8N5J4 1-248).
T2 sequence: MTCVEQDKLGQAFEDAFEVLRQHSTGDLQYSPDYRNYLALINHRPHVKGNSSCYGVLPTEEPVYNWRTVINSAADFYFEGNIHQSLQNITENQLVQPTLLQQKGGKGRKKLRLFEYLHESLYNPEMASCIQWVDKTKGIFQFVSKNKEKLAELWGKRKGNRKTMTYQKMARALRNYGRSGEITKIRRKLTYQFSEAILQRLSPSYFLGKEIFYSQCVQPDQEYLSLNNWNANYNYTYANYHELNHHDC
Particulars: protein: recombinant; tags: N-terminal GST; dsDNA, one strand shown. An outline of the steps: as §1

In the next experiment the target is ELF4 (Homo sapiens, UniProt Q99607 1-663). The note with it: protein: recombinant; tags: N-terminal GST; dsDNA, one strand shown. A digest of the protocol:
as §1

A further experiment has as its target T3, ELK4 (Homo sapiens, UniProt P28324-2 1-405).
T3 sequence: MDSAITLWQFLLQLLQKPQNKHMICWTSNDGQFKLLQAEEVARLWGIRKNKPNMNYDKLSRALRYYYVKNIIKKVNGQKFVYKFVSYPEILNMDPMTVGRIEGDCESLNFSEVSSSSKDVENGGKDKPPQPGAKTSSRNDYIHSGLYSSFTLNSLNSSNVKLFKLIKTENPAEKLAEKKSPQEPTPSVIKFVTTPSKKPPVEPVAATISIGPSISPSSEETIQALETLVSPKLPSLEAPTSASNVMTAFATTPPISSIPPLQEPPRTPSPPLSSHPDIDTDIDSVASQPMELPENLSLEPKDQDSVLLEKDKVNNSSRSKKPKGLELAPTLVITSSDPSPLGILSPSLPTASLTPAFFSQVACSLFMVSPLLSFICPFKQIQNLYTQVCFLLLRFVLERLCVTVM
The note with it: protein: recombinant; tags: N-terminal GST; dsDNA, one strand shown. A digest of the protocol: as §1

For another experiment, the target named is T4, ETV2 (Homo sapiens, UniProt O00321 1-342).
T4 sequence: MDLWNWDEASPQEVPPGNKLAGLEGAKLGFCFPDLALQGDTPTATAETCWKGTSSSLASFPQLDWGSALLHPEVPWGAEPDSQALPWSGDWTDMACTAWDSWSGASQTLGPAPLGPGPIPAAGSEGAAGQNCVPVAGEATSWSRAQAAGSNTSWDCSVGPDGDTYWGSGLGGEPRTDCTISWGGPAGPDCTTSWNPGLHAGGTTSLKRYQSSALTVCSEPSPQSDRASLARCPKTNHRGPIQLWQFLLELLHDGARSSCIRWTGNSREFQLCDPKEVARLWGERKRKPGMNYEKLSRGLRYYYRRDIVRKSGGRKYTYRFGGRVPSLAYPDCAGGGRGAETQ
The note with it: protein: recombinant; tags: N-terminal GST; dsDNA, one strand shown. An outline of the steps: as §1

The target in a further experiment is T5, ELF3 (Homo sapiens, UniProt P78545 1-371).
T5 sequence: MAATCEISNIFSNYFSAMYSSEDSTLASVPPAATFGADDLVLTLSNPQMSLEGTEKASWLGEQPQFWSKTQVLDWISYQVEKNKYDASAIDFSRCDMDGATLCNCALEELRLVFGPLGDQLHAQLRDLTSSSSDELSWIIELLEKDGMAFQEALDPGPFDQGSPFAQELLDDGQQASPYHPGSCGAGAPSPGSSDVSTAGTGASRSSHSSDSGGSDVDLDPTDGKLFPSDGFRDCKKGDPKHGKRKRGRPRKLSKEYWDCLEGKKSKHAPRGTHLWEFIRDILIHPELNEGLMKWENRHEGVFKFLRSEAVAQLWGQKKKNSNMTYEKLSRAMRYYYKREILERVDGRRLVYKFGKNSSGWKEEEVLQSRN
The note with it: protein: recombinant; tags: N-terminal GST; dsDNA, one strand shown. An outline of the steps:
as §1

The next experiment concerns the target CRX (Homo sapiens, UniProt O43186 1-299). The note with it: protein: recombinant; tags: N-terminal GST; dsDNA, one strand shown. An outline of the steps: as §1
The target in a further experiment is ETV1 (Homo sapiens, UniProt P50549 1-477). The note with it: protein: recombinant; tags: N-terminal GST; dsDNA, one strand shown. An outline of the steps: as §1
In another experiment the target is T6, ERF (Homo sapiens, UniProt P50548 1-548).
T6 sequence: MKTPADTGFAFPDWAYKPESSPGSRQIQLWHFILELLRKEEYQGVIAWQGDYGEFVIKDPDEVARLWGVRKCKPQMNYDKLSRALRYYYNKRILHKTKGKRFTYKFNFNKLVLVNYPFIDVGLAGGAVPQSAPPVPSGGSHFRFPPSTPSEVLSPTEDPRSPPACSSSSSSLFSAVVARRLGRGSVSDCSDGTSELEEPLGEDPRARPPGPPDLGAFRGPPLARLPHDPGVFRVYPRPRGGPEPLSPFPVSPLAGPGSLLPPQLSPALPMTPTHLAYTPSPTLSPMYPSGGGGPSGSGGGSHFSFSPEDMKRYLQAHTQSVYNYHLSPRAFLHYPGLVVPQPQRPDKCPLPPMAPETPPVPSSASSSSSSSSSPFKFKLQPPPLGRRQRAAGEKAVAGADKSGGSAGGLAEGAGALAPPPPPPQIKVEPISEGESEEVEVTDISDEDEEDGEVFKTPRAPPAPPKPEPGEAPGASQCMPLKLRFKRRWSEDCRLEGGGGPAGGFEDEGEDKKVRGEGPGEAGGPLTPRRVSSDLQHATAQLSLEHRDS
The note with it: protein: recombinant; tags: N-terminal GST; dsDNA, one strand shown. An outline of the steps:
as §1

The target of another experiment is T7, ETV3L (Homo sapiens, UniProt Q6ZN32 1-361).
T7 sequence: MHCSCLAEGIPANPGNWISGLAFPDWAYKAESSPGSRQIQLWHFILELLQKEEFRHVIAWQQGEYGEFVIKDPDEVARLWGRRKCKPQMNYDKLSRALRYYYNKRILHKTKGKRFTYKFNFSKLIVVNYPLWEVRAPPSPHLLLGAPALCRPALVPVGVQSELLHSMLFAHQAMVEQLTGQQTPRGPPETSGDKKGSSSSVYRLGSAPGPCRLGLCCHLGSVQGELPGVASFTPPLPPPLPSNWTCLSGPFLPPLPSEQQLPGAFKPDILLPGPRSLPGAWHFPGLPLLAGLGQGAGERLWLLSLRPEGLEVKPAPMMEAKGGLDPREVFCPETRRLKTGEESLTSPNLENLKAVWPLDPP
The note with it: protein: recombinant; tags: N-terminal GST; dsDNA, one strand shown. An outline of the steps: as §1

A further experiment deals with T8, ETS2 (Homo sapiens, UniProt P15036 1-469).
T8 sequence: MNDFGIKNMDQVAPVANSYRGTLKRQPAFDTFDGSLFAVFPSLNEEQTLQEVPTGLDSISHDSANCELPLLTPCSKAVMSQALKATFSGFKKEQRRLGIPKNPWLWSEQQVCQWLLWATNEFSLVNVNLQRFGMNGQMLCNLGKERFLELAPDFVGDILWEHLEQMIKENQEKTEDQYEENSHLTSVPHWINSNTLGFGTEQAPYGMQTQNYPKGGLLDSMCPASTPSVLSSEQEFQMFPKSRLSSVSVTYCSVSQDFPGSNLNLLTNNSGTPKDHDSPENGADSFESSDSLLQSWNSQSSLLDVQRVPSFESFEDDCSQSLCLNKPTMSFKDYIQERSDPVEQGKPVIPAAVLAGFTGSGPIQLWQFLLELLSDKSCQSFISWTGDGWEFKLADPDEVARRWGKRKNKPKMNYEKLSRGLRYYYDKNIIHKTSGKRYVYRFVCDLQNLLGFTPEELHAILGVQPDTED
Particulars: protein: recombinant; tags: N-terminal GST; dsDNA, one strand shown. A digest of the protocol:
as §1

Another experiment deals with T9, SPDEF (Homo sapiens, UniProt O95238 1-335).
T9 sequence: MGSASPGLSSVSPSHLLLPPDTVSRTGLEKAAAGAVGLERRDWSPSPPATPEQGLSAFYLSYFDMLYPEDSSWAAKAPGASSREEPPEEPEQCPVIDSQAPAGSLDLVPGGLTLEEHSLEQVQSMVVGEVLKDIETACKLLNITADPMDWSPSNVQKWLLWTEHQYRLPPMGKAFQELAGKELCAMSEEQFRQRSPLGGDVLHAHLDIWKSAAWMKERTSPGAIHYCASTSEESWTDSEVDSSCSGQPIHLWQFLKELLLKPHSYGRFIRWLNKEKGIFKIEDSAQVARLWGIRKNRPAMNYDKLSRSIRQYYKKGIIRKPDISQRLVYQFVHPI
Particulars: protein: recombinant; tags: N-terminal GST; dsDNA, one strand shown. An outline of the steps:
as §1

The next experiment addresses T10, ETV7 (Homo sapiens, UniProt Q9Y603 1-341).
T10 sequence: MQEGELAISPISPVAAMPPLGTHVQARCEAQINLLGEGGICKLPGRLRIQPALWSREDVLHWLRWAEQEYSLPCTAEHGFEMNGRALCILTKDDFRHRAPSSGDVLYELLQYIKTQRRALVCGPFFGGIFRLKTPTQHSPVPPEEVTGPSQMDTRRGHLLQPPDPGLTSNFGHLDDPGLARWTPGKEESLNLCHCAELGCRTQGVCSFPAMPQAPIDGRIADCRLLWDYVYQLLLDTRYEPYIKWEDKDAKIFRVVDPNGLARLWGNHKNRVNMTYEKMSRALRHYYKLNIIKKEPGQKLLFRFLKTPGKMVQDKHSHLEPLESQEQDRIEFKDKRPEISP
Particulars: protein: recombinant; tags: N-terminal GST; dsDNA, one strand shown. An outline of the steps: as §1

The target in a further experiment is T11, ELF5 (Homo sapiens, UniProt Q9UKW6-2 1-255).
T11 sequence: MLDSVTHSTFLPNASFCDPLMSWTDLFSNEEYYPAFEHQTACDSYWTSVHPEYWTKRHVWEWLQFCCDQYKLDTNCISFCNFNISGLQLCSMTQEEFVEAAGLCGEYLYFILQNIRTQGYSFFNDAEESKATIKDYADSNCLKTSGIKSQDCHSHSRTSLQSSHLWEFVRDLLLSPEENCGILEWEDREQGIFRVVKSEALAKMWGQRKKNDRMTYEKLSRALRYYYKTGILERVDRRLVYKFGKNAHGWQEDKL
The note with it: protein: recombinant; tags: N-terminal GST; dsDNA, one strand shown. An outline of the steps: as §1

In a further experiment the target is T12, ETV3 (Homo sapiens, UniProt P41162-2 1-143).
T12 sequence: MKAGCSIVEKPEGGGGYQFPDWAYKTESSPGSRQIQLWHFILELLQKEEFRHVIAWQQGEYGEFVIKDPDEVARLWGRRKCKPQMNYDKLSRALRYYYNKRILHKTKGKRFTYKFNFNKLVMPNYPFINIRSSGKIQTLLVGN
The note with it: protein: recombinant; tags: N-terminal GST; dsDNA, one strand shown. A digest of the protocol: as §1

The next experiment deals with ETV6 (Homo sapiens, UniProt P41212 1-452). Particulars: protein: recombinant; tags: N-terminal GST; dsDNA, one strand shown. An outline of the steps: as §1
ETV6, sequence (P41212 whole entry): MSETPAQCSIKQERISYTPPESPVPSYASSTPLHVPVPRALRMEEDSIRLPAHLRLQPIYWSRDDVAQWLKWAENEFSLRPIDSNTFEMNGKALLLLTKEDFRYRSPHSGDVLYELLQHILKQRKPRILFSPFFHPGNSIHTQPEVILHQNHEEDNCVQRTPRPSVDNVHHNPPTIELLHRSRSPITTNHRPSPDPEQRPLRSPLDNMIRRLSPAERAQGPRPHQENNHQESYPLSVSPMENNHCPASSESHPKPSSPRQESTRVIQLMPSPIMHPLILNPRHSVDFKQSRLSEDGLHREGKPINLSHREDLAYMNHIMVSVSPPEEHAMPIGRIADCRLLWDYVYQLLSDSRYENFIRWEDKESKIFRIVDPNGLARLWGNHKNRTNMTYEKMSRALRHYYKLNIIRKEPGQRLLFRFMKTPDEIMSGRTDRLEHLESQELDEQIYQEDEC

CRX, sequence (O43186 whole entry): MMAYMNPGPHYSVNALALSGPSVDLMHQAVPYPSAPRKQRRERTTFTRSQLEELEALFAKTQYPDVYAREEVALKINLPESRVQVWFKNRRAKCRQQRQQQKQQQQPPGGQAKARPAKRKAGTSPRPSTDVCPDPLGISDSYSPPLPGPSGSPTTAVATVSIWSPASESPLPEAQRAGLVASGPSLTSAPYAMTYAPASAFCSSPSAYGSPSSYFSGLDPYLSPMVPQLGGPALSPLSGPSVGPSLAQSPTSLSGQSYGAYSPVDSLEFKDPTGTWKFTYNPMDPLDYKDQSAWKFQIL
ELF4, sequence (Q99607 whole entry): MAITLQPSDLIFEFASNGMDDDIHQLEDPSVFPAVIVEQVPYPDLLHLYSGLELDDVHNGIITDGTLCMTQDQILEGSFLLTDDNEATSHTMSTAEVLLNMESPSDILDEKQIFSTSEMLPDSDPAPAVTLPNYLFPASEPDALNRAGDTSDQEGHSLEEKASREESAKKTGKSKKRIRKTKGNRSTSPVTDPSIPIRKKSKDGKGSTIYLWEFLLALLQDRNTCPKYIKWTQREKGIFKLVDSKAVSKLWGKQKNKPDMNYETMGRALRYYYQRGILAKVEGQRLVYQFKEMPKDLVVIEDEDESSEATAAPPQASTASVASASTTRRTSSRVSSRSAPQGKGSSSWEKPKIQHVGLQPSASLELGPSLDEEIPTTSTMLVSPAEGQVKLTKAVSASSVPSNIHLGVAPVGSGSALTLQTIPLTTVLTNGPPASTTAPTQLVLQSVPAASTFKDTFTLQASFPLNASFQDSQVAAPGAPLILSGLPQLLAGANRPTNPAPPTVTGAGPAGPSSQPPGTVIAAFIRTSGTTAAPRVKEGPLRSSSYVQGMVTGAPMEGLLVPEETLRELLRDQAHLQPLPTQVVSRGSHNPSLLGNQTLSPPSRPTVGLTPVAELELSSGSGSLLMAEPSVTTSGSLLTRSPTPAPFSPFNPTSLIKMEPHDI
ETV1, sequence (P50549 whole entry): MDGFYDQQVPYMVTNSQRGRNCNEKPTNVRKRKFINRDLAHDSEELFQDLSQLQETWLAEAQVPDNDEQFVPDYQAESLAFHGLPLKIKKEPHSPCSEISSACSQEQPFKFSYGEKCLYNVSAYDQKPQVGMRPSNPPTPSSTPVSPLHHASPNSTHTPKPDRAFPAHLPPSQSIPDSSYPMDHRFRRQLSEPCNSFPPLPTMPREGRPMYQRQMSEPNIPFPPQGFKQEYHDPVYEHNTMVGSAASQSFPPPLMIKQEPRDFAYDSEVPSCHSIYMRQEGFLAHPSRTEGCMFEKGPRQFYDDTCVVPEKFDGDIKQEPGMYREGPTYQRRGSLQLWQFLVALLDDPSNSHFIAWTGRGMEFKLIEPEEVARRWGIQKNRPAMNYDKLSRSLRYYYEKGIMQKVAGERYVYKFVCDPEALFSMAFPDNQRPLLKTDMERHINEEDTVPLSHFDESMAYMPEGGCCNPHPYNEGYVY
HSF1, sequence (Q00613 whole entry): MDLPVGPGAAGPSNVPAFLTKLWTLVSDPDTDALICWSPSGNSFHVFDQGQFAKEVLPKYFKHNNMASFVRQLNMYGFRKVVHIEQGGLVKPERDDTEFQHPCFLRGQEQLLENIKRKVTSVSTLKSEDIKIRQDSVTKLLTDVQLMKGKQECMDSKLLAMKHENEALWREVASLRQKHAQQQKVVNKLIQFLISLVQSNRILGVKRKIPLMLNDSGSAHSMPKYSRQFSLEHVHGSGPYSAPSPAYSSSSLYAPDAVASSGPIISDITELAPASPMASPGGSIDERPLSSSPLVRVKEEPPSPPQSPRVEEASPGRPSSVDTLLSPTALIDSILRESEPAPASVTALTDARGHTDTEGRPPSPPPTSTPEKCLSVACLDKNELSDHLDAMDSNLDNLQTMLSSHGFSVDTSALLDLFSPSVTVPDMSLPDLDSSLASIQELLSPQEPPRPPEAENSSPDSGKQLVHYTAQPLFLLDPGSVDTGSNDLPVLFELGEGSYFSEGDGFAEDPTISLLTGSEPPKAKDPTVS
ETV5, sequence (P41161 whole entry): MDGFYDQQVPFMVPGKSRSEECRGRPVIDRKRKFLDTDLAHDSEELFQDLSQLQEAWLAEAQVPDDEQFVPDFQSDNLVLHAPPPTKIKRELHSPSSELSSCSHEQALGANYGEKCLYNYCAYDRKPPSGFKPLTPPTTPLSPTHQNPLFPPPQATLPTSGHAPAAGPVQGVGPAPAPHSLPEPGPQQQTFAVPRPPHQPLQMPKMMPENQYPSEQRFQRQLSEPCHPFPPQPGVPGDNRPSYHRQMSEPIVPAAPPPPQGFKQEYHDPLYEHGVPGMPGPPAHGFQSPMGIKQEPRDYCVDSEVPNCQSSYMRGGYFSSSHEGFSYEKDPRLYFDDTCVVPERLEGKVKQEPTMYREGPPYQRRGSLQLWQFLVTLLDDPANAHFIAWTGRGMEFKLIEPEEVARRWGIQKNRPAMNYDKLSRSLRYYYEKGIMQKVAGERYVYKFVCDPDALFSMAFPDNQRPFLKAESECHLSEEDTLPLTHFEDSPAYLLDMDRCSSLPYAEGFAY

In the case of GTTTTT, the binding signal is 1.23 fold enrichment (6-mer frequency, TF over GST control) with FEV; 1.31 fold enrichment (6-mer frequency, TF over GST control) with ETV5; 1.21 fold enrichment (6-mer frequency, TF over GST control) in the experiment with HSF1; 1.41 fold enrichment (6-mer frequency, TF over GST control) in the experiment with SPIC; 1.33 fold enrichment (6-mer frequency, TF over GST control) with ELF4; 1.32 fold enrichment (6-mer frequency, TF over GST control) with ELK4. The binding signal with ETV2 is 1.38 fold enrichment (6-mer frequency, TF over GST control); with ELF3, 1.29 fold enrichment (6-mer frequency, TF over GST control); with CRX, 1.13 fold enrichment (6-mer frequency, TF over GST control); with ETV1, 1.24 fold enrichment (6-mer frequency, TF over GST control); in the experiment with ERF, 1.07 fold enrichment (6-mer frequency, TF over GST control); with ETV3L, 1.3 fold enrichment (6-mer frequency, TF over GST control). Moreover, the binding signal with ETS2 was 1.25 fold enrichment (6-mer frequency, TF over GST control); with SPDEF, 1.23 fold enrichment (6-mer frequency, TF over GST control); in the experiment with ETV7, 1.2 fold enrichment (6-mer frequency, TF over GST control); with ELF5 it was 1.36 fold enrichment (6-mer frequency, TF over GST control); with ETV3, 1.34 fold enrichment (6-mer frequency, TF over GST control); in the experiment with ETV6, 1.21 fold enrichment (6-mer frequency, TF over GST control).

(Values after PMC7862700, “An all-to-all approach to the identification of sequence-specific readers for epigenetic DNA modifications on cytosine”.)
